Substitutions are numbered along the chain they refer to; changes in the protein carry UniProt numbers. Over roughly 16,000 sequences, “ka relative to ugcaugu” has its median near 0.096; the highest 2% begin near 0.35. This is one part of a sample in which the highest values are shown more often than they occur.
T1: RBFOX1 RRM RbFoxmut (Fox-RRM*) (Homo sapiens, UniProt Q9NWB1 109-208, R118D;E147R;N151S;E152T)
T1 sequence: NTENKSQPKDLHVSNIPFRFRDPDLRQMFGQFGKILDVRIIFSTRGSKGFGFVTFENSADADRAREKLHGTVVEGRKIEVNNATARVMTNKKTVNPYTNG

B1: UAGUCAA (DNA:RNA)
RNA: GGGAGACCGGAAUUCAGAUUGUCCUAGUCAAUUAAAUCCCGUCGUAGCCACCA
DNA 1: CAATCTGAATTCCGGTCTCCC
DNA 2: TGGTGGCTACGACGGGATT
B2: GUUGUUC (DNA:RNA)
RNA: GGGAGACCGGAAUUCAGAUUGUCCGUUGUUCUUAAAUCCCGUCGUAGCCACCA
DNA 1: CAATCTGAATTCCGGTCTCCC
DNA 2: TGGTGGCTACGACGGGATT
B3: GAAUCGC (DNA:RNA)
RNA: B1 RNA with U25G, G27A, A30G, A31C
DNA 1: CAATCTGAATTCCGGTCTCCC
DNA 2: TGGTGGCTACGACGGGATT
B4: GAAUCCG (DNA:RNA)
RNA: B1 RNA with U25G, G27A, A30C, A31G
DNA 1: CAATCTGAATTCCGGTCTCCC
DNA 2: TGGTGGCTACGACGGGATT
B5: CGAUCGC (DNA:RNA)
RNA: B1 RNA with U25C, A26G, G27A, A30G, A31C
DNA 1: CAATCTGAATTCCGGTCTCCC
DNA 2: TGGTGGCTACGACGGGATT
B6: GAACCGU (DNA:RNA)
RNA: B1 RNA with U25G, G27A, U28C, A30G, A31U
DNA 1: CAATCTGAATTCCGGTCTCCC
DNA 2: TGGTGGCTACGACGGGATT
B7: UGAAUUG (DNA:RNA)
RNA: B2 RNA with G25U, U26G, U27A, G28A, C31G
DNA 1: CAATCTGAATTCCGGTCTCCC
DNA 2: TGGTGGCTACGACGGGATT
B8: UGAAUCG (DNA:RNA)
RNA: B2 RNA with G25U, U26G, U27A, G28A, U30C, C31G
DNA 1: CAATCTGAATTCCGGTCTCCC
DNA 2: TGGTGGCTACGACGGGATT
B9: UGAACCG (DNA:RNA)
RNA: B1 RNA with A26G, G27A, U28A, A30C, A31G
DNA 1: CAATCTGAATTCCGGTCTCCC
DNA 2: TGGTGGCTACGACGGGATT
B10: CGAAUCG (DNA:RNA)
RNA: B2 RNA with G25C, U26G, U27A, G28A, U30C, C31G
DNA 1: CAATCTGAATTCCGGTCTCCC
DNA 2: TGGTGGCTACGACGGGATT
B11: GAAUCGU (DNA:RNA)
RNA: B1 RNA with U25G, G27A, A30G, A31U
DNA 1: CAATCTGAATTCCGGTCTCCC
DNA 2: TGGTGGCTACGACGGGATT
B12: GAAUUGU (DNA:RNA)
RNA: B2 RNA with U26A, U27A, G28U, U30G, C31U
DNA 1: CAATCTGAATTCCGGTCTCCC
DNA 2: TGGTGGCTACGACGGGATT
B13: GGAUCGC (DNA:RNA)
RNA: B2 RNA with U26G, U27A, G28U, U29C, U30G
DNA 1: CAATCTGAATTCCGGTCTCCC
DNA 2: TGGTGGCTACGACGGGATT
B14: GAAAUCG (DNA:RNA)
RNA: B2 RNA with U26A, U27A, G28A, U30C, C31G
DNA 1: CAATCTGAATTCCGGTCTCCC
DNA 2: TGGTGGCTACGACGGGATT
B15: UCCCACC (DNA:RNA)
RNA: B2 RNA with G25U, U26C, U27C, G28C, U29A, U30C
DNA 1: CAATCTGAATTCCGGTCTCCC
DNA 2: TGGTGGCTACGACGGGATT
B16: GAGACGU (DNA:RNA)
RNA: B1 RNA with U25G, U28A, A30G, A31U
DNA 1: CAATCTGAATTCCGGTCTCCC
DNA 2: TGGTGGCTACGACGGGATT
B17: CGUCCCU (DNA:RNA)
RNA: B2 RNA with G25C, U26G, G28C, U29C, U30C, C31U
DNA 1: CAATCTGAATTCCGGTCTCCC
DNA 2: TGGTGGCTACGACGGGATT
B18: ACGGCGC (DNA:RNA)
RNA: B2 RNA with G25A, U26C, U27G, U29C, U30G
DNA 1: CAATCTGAATTCCGGTCTCCC
DNA 2: TGGTGGCTACGACGGGATT
B19: AGAGAUA (DNA:RNA)
RNA: B2 RNA with G25A, U26G, U27A, U29A, C31A
DNA 1: CAATCTGAATTCCGGTCTCCC
DNA 2: TGGTGGCTACGACGGGATT
B20: AAUCCAU (DNA:RNA)
RNA: B1 RNA with U25A, G27U, U28C, A31U
DNA 1: CAATCTGAATTCCGGTCTCCC
DNA 2: TGGTGGCTACGACGGGATT
B21: GGAAACG (DNA:RNA)
RNA: B2 RNA with U26G, U27A, G28A, U29A, U30C, C31G
DNA 1: CAATCTGAATTCCGGTCTCCC
DNA 2: TGGTGGCTACGACGGGATT
B22: ACGCCAA (DNA:RNA)
RNA: B1 RNA with U25A, A26C, U28C
DNA 1: CAATCTGAATTCCGGTCTCCC
DNA 2: TGGTGGCTACGACGGGATT
B23: CGAUCGA (DNA:RNA)
RNA: B1 RNA with U25C, A26G, G27A, A30G
DNA 1: CAATCTGAATTCCGGTCTCCC
DNA 2: TGGTGGCTACGACGGGATT
B24: GAACCAG (DNA:RNA)
RNA: B1 RNA with U25G, G27A, U28C, A31G
DNA 1: CAATCTGAATTCCGGTCTCCC
DNA 2: TGGTGGCTACGACGGGATT
B25: CCCGGCG (DNA:RNA)
RNA: B2 RNA with G25C, U26C, U27C, U29G, U30C, C31G
DNA 1: CAATCTGAATTCCGGTCTCCC
DNA 2: TGGTGGCTACGACGGGATT
B26: GGAAUCA (DNA:RNA)
RNA: B2 RNA with U26G, U27A, G28A, U30C, C31A
DNA 1: CAATCTGAATTCCGGTCTCCC
DNA 2: TGGTGGCTACGACGGGATT
B27: GAUCGAA (DNA:RNA)
RNA: B1 RNA with U25G, G27U, U28C, C29G
DNA 1: CAATCTGAATTCCGGTCTCCC
DNA 2: TGGTGGCTACGACGGGATT
B28: GAAUCGA (DNA:RNA)
RNA: B1 RNA with U25G, G27A, A30G
DNA 1: CAATCTGAATTCCGGTCTCCC
DNA 2: TGGTGGCTACGACGGGATT
B29: GAAUCAG (DNA:RNA)
RNA: B1 RNA with U25G, G27A, A31G
DNA 1: CAATCTGAATTCCGGTCTCCC
DNA 2: TGGTGGCTACGACGGGATT
B30: GUUAUCA (DNA:RNA)
RNA: B2 RNA with G28A, U30C, C31A
DNA 1: CAATCTGAATTCCGGTCTCCC
DNA 2: TGGTGGCTACGACGGGATT
B31: GGCGUCG (DNA:RNA)
RNA: B2 RNA with U26G, U27C, U30C, C31G
DNA 1: CAATCTGAATTCCGGTCTCCC
DNA 2: TGGTGGCTACGACGGGATT
B32: GUCAUCA (DNA:RNA)
RNA: B2 RNA with U27C, G28A, U30C, C31A
DNA 1: CAATCTGAATTCCGGTCTCCC
DNA 2: TGGTGGCTACGACGGGATT
B33: GGCGUUG (DNA:RNA)
RNA: B2 RNA with U26G, U27C, C31G
DNA 1: CAATCTGAATTCCGGTCTCCC
DNA 2: TGGTGGCTACGACGGGATT
B34: GAUUCAG (DNA:RNA)
RNA: B1 RNA with U25G, G27U, A31G
DNA 1: CAATCTGAATTCCGGTCTCCC
DNA 2: TGGTGGCTACGACGGGATT

Target: T1, RBFOX1 RRM RbFoxmut (Fox-RRM*)
Assay: EMSA; HiTS-Eq, 1 nM pool, 10 min; buffer printed only for the single-RNA assays: 10 mM Tris pH 7.5, 150 mM NaCl, 3.4 mM EDTA, 0.001% NP-40, 30 C
Settings: tags: His6 N-terminal (pET28a); label: 5' 32P
Procedure, shortened: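 Relative association constants, normalised to the cognate motif, were derived by comparing read counts of each RNA species with those of the control reaction. The RNA sequenced was the free fraction, separated by 8% native PAGE after a 10 min equilibration in 50 µL of 1 nM 5′-radiolabelled RNA (7 randomized nucleotides) with increasing concentrations of purified wild-type or mutant RbFox RRM.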

| Binder | binding signal |
| --- | --- |
| B1 | 0.0801 KA relative to UGCAUGU |
| B2 | 0.106 KA relative to UGCAUGU |
| B3 | 0.512 KA relative to UGCAUGU |
| B4 | 0.219 KA relative to UGCAUGU |
| B5 | 0.0736 KA relative to UGCAUGU |
| B6 | 0.126 KA relative to UGCAUGU |
| B7 | 0.174 KA relative to UGCAUGU |
| B8 | 0.363 KA relative to UGCAUGU |
| B9 | 0.0911 KA relative to UGCAUGU |
| B10 | 0.374 KA relative to UGCAUGU |
| B11 | 0.576 KA relative to UGCAUGU |
| B12 | 0.192 KA relative to UGCAUGU |
| B13 | 0.23 KA relative to UGCAUGU |
| B14 | 0.0585 KA relative to UGCAUGU |
| B15 | 0.0864 KA relative to UGCAUGU |
| B16 | 0.0818 KA relative to UGCAUGU |
| B17 | 0.0565 KA relative to UGCAUGU |

| Binder | binding signal |
| --- | --- |
| B18 | 0.119 KA relative to UGCAUGU |
| B19 | 0.15 KA relative to UGCAUGU |
| B20 | 0.074 KA relative to UGCAUGU |
| B21 | 0.0703 KA relative to UGCAUGU |
| B22 | 0.0795 KA relative to UGCAUGU |
| B23 | 0.0748 KA relative to UGCAUGU |
| B24 | 0.105 KA relative to UGCAUGU |
| B25 | 0.098 KA relative to UGCAUGU |
| B26 | 0.426 KA relative to UGCAUGU |
| B27 | 0.113 KA relative to UGCAUGU |
| B28 | 0.561 KA relative to UGCAUGU |
| B29 | 0.389 KA relative to UGCAUGU |
| B30 | 0.18 KA relative to UGCAUGU |
| B31 | 0.203 KA relative to UGCAUGU |
| B32 | 0.129 KA relative to UGCAUGU |
| B33 | 0.367 KA relative to UGCAUGU |
| B34 | 0.155 KA relative to UGCAUGU |
